In PubChem BioAssay (NCI):
Values joined by “and” are separate entries in the source; they are usually repeats but may differ in a detail not shown here. Equal values may be shown once. About 79,000 compounds went through this panel and 15% of them were active in at least one assay; those are over-represented in the sample as a whole. Where a structure was tested more than once in an assay, its records may differ in their call. Active and inactive are the calls of the source. No stated cut-off is given here; in the data, active means growth inhibition above about 70%; inactive means the rest. Where a SMILES comes first, the peptide text is derived from it.

assay: NCI Yeast Anticancer Drug Screen. Data for the rad50 strain (AID 155);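 further: 0% = growth of vehicle-only cultures of the same strain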; conditions: S. cerevisiae rad50 strain growth inhibition; at 5.0 µM (retest, dose inferred, filed as 0.5); stronger effect = higher value
How it was run: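 Readout: growth inhibition relative to vehicle-treated cultures. Compound exposure was carried out in a genetically defined yeast strain deficient in DNA damage repair.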

Structure (SMILES) | growth inhibition
C=C[C@]1(C)C=C2C(O)CC3C(C)(C)CCC[C@]3(CO)C2CC1 (some centres undefined) | 8% (inactive)
c1ccc(-c2cnc(-c3ccc(-c4ncc(-c5ccccc5)o4)cc3)o2)cc1 | -13% (inactive)
Nc1ccc2c(ccc3ccc4ccccc4c32)c1 | -6% (inactive)
O/N=C(\CC(O)(C(F)(F)F)C(F)(F)F)c1cccc(Cl)c1 | 13% (inactive)
CC(=O)OC1CCC2(C)C(CCC3C4CCC(OC(C)=O)C4(C)CCC32)O1 (centres undefined) | -3% (inactive)
Cc1[nH]c2ccccc2c1C1Cc2ccccc2N1 (centres undefined) | 14% (inactive) and 19% (inactive)
COc1ccc(C2c3cc4c(cc3OC(NNC(N)=O)C2C)OCO4)cc1 (centres undefined) | -1% (inactive)
Oc1ccc(C(O)(c2ccccc2)c2ccccc2)cc1 | 45% (inactive) and 42% (inactive)
COc1ccc(CC(=O)c2ccc(O)cc2O)cc1 | 30% (inactive)
COC(=O)C#CC(=O)OC | 14% (inactive)
O=C1OC2=C(c3ccccc3)CCCC2C1=O (centres undefined) | -1% (inactive)
CC(C)C(NC(=O)C(N)CCC(=O)O)C(=O)O (stereo not drawn) (H-Glu-Val-OH; configuration not given here) | -3% (inactive)
CC1(C)CC(=O)C2=C(C1)OC1=C(CC(C)(C)CC1=O)C2c1ccccc1Cl (centres undefined) | 19% (inactive)
O=C(CC(=O)CC(O)(c1ccccc1)c1ccccc1)CC(=O)c1ccccc1 | -4% (inactive)
O=Nc1ccc(C=C2C(=O)C=CC2=O)cc1 | 94% (active)
C[N+]1(Cc2ccc(Cl)c(Cl)c2)CCCC1C1CCCN(Cc2ccc(Cl)c(Cl)c2)C1 (centres undefined) | -4% (inactive)
C[C@H]1CC[C@H]([C@@H](C)[C@H]2[C@@H](O)C[C@H]3[C@@H]4CC[C@H]5C[C@@H](O)CC[C@]5(C)[C@H]4CC[C@]23C)NC1 | 32% (inactive) and 5% (inactive)
CCOP(=O)(OCC)C(C)(CC)NC(=O)C(C(F)(F)F)C(F)(F)F (centres undefined) | 21% (inactive)
[N-]=[N+]=NC(=O)Nc1cccc(C(F)(F)F)c1 | 8% (inactive)
NC(C/[N+]([O-])=N/O)C(=O)O (centres undefined) | 18% (inactive)
NC(=O)N/N=C/c1ccc([N+](=O)[O-])o1 | 2% (inactive)

same assay, conditions: S. cerevisiae rad50 strain growth inhibition; at 50.0 µM (retest, dose inferred, filed as 5.0); stronger effect = higher value

Structure (SMILES) | growth inhibition
Cc1cccc(Cc2ccccc2Cl)c1O | 93% (active)
OC1CN(Cc2ccccc2)C[C@@H]1O (some centres undefined) | 99% (active)
BrC(c1cccc2ccccc12)c1cccc2ccccc12 | 97% (active)
COc1nc(NC2OC(CO)C(O)C(O)C2O)c(Cl)c(=O)n1C (centres undefined) | 5% (inactive)
O=S(=O)(CC(Cl)c1ccccc1)c1nc2ccccc2s1 (centres undefined) | -7% (inactive)
CCCCCCCCCCCCOS(=O)(=O)O | 29% (inactive)
O=C(NNc1ccnc2cc(Cl)ccc12)/C(=C/c1ccc2c(c1)OCO2)NC(=O)c1ccccc1 | 71% (active)
O=C(CCN1CCN2c3ccccc3CCC2C1)c1ccc(F)cc1 (centres undefined) | 86% (active) and 98% (active)
CC1C[C@]2(C)C(=O)Nc3ccccc3[C@@H]2Nc2ccccc21 (some centres undefined) | 36% (inactive)
Nc1nc(=S)c2ncn(C3OC(CO)C(O)C3O)c2[nH]1 (centres undefined) | 5% (inactive)
O=C(O)c1c2ccccc2nc2[nH]c(=O)[nH]c(=O)c12 | -3% (inactive)
N#Cc1c(/N=C/c2ccccc2Cl)sc2c1CCC2 | -14% (inactive)
CCC1=C(C)/C(=C/c2[nH]c(C)c(CC)c2C)N=C1C | 20% (inactive) and -58% (inactive)
O=C(O)c1ccccc1C(=O)O | 8% (inactive)
Cc1cc(C)nc(NS(=O)(=O)c2ccc(Nc3c4ccccc4nc4c(C(=O)NCCCN(CCO)CCO)cccc34)cc2)n1 | 20% (inactive)
CCCCCCCCCCCCCCCCCCOCC(COP(=O)([O-])OCC[N+](C)(C)C)OC (centres undefined) | -9% (inactive)
S=c1nc[nH]c2[nH]ccc12 | -4% (inactive)
C=C[C@]1(C)C=C2C(O)CC3C(C)(C)CCC[C@]3(CO)C2CC1 (some centres undefined) | 99% (active)
c1ccc(-c2cnc(-c3ccc(-c4ncc(-c5ccccc5)o4)cc3)o2)cc1 | -8% (inactive)

Structure (SMILES) | growth inhibition
Nc1ccc2c(ccc3ccc4ccccc4c32)c1 | 93% (active)
O/N=C(\CC(O)(C(F)(F)F)C(F)(F)F)c1cccc(Cl)c1 | 80% (active)
CC(=O)OC1CCC2(C)C(CCC3C4CCC(OC(C)=O)C4(C)CCC32)O1 (centres undefined) | 79% (active)
Cc1[nH]c2ccccc2c1C1Cc2ccccc2N1 (centres undefined) | 15% (inactive) and 76% (active)
COc1ccc(C2c3cc4c(cc3OC(NNC(N)=O)C2C)OCO4)cc1 (centres undefined) | 96% (active)
Oc1ccc(C(O)(c2ccccc2)c2ccccc2)cc1 | 57% (inactive) and 91% (active)
COc1ccc(CC(=O)c2ccc(O)cc2O)cc1 | 90% (active)
COC(=O)C#CC(=O)OC | 96% (active)
O=C1OC2=C(c3ccccc3)CCCC2C1=O (centres undefined) | 88% (active)
CC(C)C(NC(=O)C(N)CCC(=O)O)C(=O)O (stereo not drawn) (H-Glu-Val-OH; configuration not given here) | 2% (inactive)
CC1(C)CC(=O)C2=C(C1)OC1=C(CC(C)(C)CC1=O)C2c1ccccc1Cl (centres undefined) | 16% (inactive)
O=C(CC(=O)CC(O)(c1ccccc1)c1ccccc1)CC(=O)c1ccccc1 | 95% (active)
O=Nc1ccc(C=C2C(=O)C=CC2=O)cc1 | 98% (active)
C[N+]1(Cc2ccc(Cl)c(Cl)c2)CCCC1C1CCCN(Cc2ccc(Cl)c(Cl)c2)C1 (centres undefined) | 51% (inactive)
C[C@H]1CC[C@H]([C@@H](C)[C@H]2[C@@H](O)C[C@H]3[C@@H]4CC[C@H]5C[C@@H](O)CC[C@]5(C)[C@H]4CC[C@]23C)NC1 | 94% (active) and 96% (active)
CCOP(=O)(OCC)C(C)(CC)NC(=O)C(C(F)(F)F)C(F)(F)F (centres undefined) | 21% (inactive)
[N-]=[N+]=NC(=O)Nc1cccc(C(F)(F)F)c1 | 99% (active)
NC(C/[N+]([O-])=N/O)C(=O)O (centres undefined) | 21% (inactive)
NC(=O)N/N=C/c1ccc([N+](=O)[O-])o1 | 73% (active)
